Bioassay records from PubChem BioAssay.
Most compounds without a hit are left out; they make up all but 10% or so of the library.
BAZ2B block: inhibitors of human BAZ2B bromodomain; Q9UIF8; AlphaScreen BAZ2B-H3K14Ac peptide displacement; Potency, µM (top dose mostly 114 µM), usual class: inhibitors; actives 4.4% (n = 360,000); AID 504333; note: nearly all actives have a fitted effect of over 60% in size
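AlphaScreen luminescence quantifies BAZ2B engagement of H3K14Ac peptide; the protein and biotinylated peptide are both at 50 nM final, buffer PBS pH 7.4 with 0.01% Tween-20, all steps at room temperature.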
JMJD2A Tudor inh: blocks the human JMJD2A Tudor domain. Potency, µM (series often up to 114 µM), usual class: inhibitors. AID 504339. O75164. AlphaScreen JMJD2A-Tudor / H3K4me3 peptide binding. actives 4.4% (n = 390,000); note: nearly all actives have a fitted effect of over 50% in size
Six1-Eya2 inh: Six1/Eya2 interaction inhibition; AlphaScreen GST-Six1/His-Eya2 binding, biochemical; active compounds read low; actives 0.56% (n = 360,000); activity change, % (concentration not given with the values); in the data active = activity change below about -65%; inconclusive = mostly about -30% to -63%
Target sequence (O00167 whole entry, looked up): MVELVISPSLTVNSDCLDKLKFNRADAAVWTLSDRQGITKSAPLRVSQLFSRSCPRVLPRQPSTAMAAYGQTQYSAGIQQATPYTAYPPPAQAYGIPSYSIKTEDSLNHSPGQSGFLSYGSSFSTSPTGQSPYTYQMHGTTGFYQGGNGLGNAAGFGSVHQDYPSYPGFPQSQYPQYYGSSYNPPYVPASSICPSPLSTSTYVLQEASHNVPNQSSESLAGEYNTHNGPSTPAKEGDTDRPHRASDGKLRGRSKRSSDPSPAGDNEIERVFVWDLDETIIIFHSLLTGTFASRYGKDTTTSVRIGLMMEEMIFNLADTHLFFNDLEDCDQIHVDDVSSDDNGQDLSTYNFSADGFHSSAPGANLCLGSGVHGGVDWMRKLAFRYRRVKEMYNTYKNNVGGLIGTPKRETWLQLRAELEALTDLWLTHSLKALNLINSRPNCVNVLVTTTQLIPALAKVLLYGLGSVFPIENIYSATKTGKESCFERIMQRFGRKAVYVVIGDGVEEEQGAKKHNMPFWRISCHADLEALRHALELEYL
Target sequence (Q15475 whole entry, looked up): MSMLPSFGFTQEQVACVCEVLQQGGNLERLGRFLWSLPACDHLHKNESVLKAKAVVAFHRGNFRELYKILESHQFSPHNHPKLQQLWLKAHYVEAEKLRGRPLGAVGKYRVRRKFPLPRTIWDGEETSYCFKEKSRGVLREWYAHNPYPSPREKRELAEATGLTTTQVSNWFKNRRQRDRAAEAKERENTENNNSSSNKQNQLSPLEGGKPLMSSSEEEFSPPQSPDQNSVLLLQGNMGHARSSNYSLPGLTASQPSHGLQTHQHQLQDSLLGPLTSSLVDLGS
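Homogeneous AlphaScreen proximity assay pairing GST-Six1 with His-tagged Eya2 (added as 5X mix: 250 nM and 500 nM) in 50 mM Tris pH 8.0, 300 mM NaCl, 1 mM TCEP. Glutathione donor and nickel acceptor beads; 1 h, 37 °C, dark.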
G9a block: inhibitors of human histone lysine methyltransferase G9a; Q96KQ7; G9a H3K9 monomethylation, AlphaScreen, 2 h; Potency, µM (highest dose often 102 µM), most hits filed as inhibitors; actives 8.8% (n = 350,000); AID 504332; note: nearly all actives have a fitted effect of over 75% in size
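Enzyme 20 nM + cpd, 15 min RT; add b-H3K9 pep 500 nM / SAM 20 uM; 2 h RT; anti-H3K9me1 Ab 0.5 ug/mL + SA donor / anti-rabbit acceptor beads 20 ug/mL each, 10 min; AlphaScreen read.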
CtBP-E1A inh: CtBP/E1A binding inhibition; AlphaScreen GST-E1A/His-CtBP binding, 1536-well; active compounds read low; activity change, % (no concentration beside the values); actives 0.49% (n = 340,000); in the data active = activity change below about -65%; inconclusive = mostly about -30% to -63%
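GST-E1A and His-tagged CtBP (125 nM each as 5X stock) were preincubated with pin-transferred compound for 2 h at 37 °C in the dark, then glutathione donor and nickel acceptor beads were added for 1 h before AlphaScreen reading.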
HP1b binding inh: HP1-beta chromodomain-methylated histone interaction inhibition; AlphaScreen HP1-beta / biotin-H3K9me3 peptide binding; actives 0.56% (n = 390,000); Potency, µM (doses to about 114 µM), actives largely listed as inhibitors; AID 540317; P83916; note: nearly all actives have a fitted effect of over 70% in size
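Compound inhibition of the preformed complex between 50 nM HP1-beta and 50 nM biotinylated H3K9me3 peptide was read by AlphaScreen. Buffer was PBS pH 7.4 with 0.01% Tween-20. Incubations ran 30 min at room temperature, with 10 ug/mL donor/acceptor beads.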
Hits are given with their value; ! = a repeat was not active; [ ] = remark or other dose. Unless noted, calls come from the whole dose curve; as a rule, active = well fitted inhibition curve with a large enough effect; inconclusive = small, poorly fitted or top-dose-only effect; inactive = no such curve, though single readings can be large or run the other way.

`CC(Sc1nccn1C)C(=O)Nc1ccccc1C#N` (centres undefined) gave BAZ2B block inactive, JMJD2A Tudor inh inactive, G9a block inactive and HP1b binding inh inactive.
CCOc1ccccc1NC(=O)/C(C#N)=C/c1c(C)nn(-c2ccccc2)c1Cl was read as BAZ2B block inactive, JMJD2A Tudor inh 45µM, Six1-Eya2 inh inactive, G9a block inactive, CtBP-E1A inh inactive and HP1b binding inh inactive.
`c1ccc(-c2ccc(SCc3cccnc3)nn2)nc1` gave BAZ2B block 3.2µM, JMJD2A Tudor inh inconclusive, Six1-Eya2 inh -91, G9a block inactive, CtBP-E1A inh -89 and HP1b binding inh inactive.
`CCCSc1ncc(Cl)c(C(=O)Nc2c(C(=O)c3ccc(F)cc3)oc3ccccc23)n1` gave BAZ2B block inactive, JMJD2A Tudor inh inactive, G9a block inactive and HP1b binding inh inactive.
For COc1ccc(CNC(=O)c2ccc(N3CCCC3)c(NC(=O)NCc3ccc(C)cc3)c2)cc1 the results were BAZ2B block inactive, JMJD2A Tudor inh inactive, G9a block inactive and HP1b binding inh inactive.
`Cc1ccc(C(=O)Nc2ccc(Br)cc2)cc1S(=O)(=O)Nc1ccccn1` gave BAZ2B block inactive, JMJD2A Tudor inh inactive, Six1-Eya2 inh inactive, G9a block 79µM, CtBP-E1A inh inactive and HP1b binding inh inactive.
Cc1ccc(CNC(=O)Cn2cc(S(=O)(=O)Cc3ccccc3Cl)c3ccccc32)cc1 was read as BAZ2B block inactive, JMJD2A Tudor inh inactive, G9a block inactive and HP1b binding inh inactive.
`COc1ccc(/C=N/NC(=O)c2ccncc2)cc1[N+](=O)[O-]` gave BAZ2B block inactive, JMJD2A Tudor inh inactive, Six1-Eya2 inh inactive, G9a block inactive, CtBP-E1A inh inactive and HP1b binding inh inactive.
Cc1nc2nncn2c(N2CCN(c3ccccc3)CC2)c1C was read as BAZ2B block inactive, JMJD2A Tudor inh inactive, G9a block inactive and HP1b binding inh inactive.
`CCOCCc1nn2c(=O)cc(COC(=O)c3ccccc3NC(=O)c3ccc(C)cc3)nc2s1` gave BAZ2B block inactive, JMJD2A Tudor inh inactive, G9a block inactive and HP1b binding inh inactive.
For CC(/C=C/c1ccccc1)=N\Nc1ccccc1[N+](=O)[O-] the results were BAZ2B block 2.2µM, JMJD2A Tudor inh 10µM, Six1-Eya2 inh inconclusive, G9a block 0.89µM, CtBP-E1A inh inconclusive and HP1b binding inh 4µM.
N#Cc1nc(Cc2cccc3ccccc23)oc1NCCCN1CCOCC1 was read as BAZ2B block inconclusive, JMJD2A Tudor inh inactive, Six1-Eya2 inh inactive, G9a block 50µM, CtBP-E1A inh inactive and HP1b binding inh inactive.
Fc1cccc(F)c1/C=N/N1CCOCC1 was read as JMJD2A Tudor inh inactive, Six1-Eya2 inh inactive, G9a block inactive, CtBP-E1A inh inactive and HP1b binding inh inactive.
Screening Cc1ccc(C)c(N2CCN(C(=O)c3ccc(-c4nc(COc5ccccc5)c(C)o4)cc3)CC2)c1 returned BAZ2B block inactive, JMJD2A Tudor inh inactive, G9a block inactive and HP1b binding inh inactive.
For CCC(C)(C)n1nnnc1C(c1cc2cc(C)ccc2[nH]c1=O)N1CCCC1 (centres undefined) the results were BAZ2B block inactive, JMJD2A Tudor inh inactive, Six1-Eya2 inh inactive, G9a block 8.9µM, CtBP-E1A inh inactive and HP1b binding inh inactive.
`Cc1nn(Cc2ccc(C(=O)NN)cc2)c(C)c1Cl` gave BAZ2B block inactive, JMJD2A Tudor inh inactive, Six1-Eya2 inh inactive, G9a block inactive, CtBP-E1A inh inactive and HP1b binding inh inactive.
COc1ccc(OCCCn2ccnc2)cc1 was read as BAZ2B block 22µM, JMJD2A Tudor inh 0.89µM, Six1-Eya2 inh inactive, G9a block inactive[2.33 µM], CtBP-E1A inh inactive and HP1b binding inh 16µM.
For CC(=O)c1cc2c(cc1NC(=O)CN1CCCCCCC1)OCO2 the results were BAZ2B block 50µM, JMJD2A Tudor inh inconclusive, Six1-Eya2 inh inactive, G9a block 10µM, CtBP-E1A inh inactive and HP1b binding inh inconclusive.
`CC(C)(C)c1ccc(C(=O)NCC(c2cccnc2)N2CCc3ccccc3C2)cc1` (centres undefined) gave BAZ2B block 3.16µM, JMJD2A Tudor inh inconclusive, G9a block inconclusive and HP1b binding inh inconclusive.
CNC(=S)NNC(=O)COc1ccccc1C was read as BAZ2B block inactive, JMJD2A Tudor inh 20µM, Six1-Eya2 inh inactive, G9a block 32µM, CtBP-E1A inh inactive and HP1b binding inh inactive.
Screening COc1cc(OC)cc(C(=O)OCC(=O)Nc2nnc(-c3ccccc3)o2)c1 returned JMJD2A Tudor inh 50µM, Six1-Eya2 inh inconclusive, CtBP-E1A inh inconclusive and HP1b binding inh inactive.
For O=C(Cn1c(-c2ccccc2)noc1=O)Nc1ccc(N2CCCCCC2)cc1 the results were BAZ2B block 22µM, JMJD2A Tudor inh 22µM, Six1-Eya2 inh inconclusive, G9a block inconclusive, CtBP-E1A inh inconclusive and HP1b binding inh inconclusive.
`CN(C)c1ccc(/C=C/c2ccc3ccccc3n2)cc1` gave BAZ2B block 50.1µM, JMJD2A Tudor inh inconclusive, Six1-Eya2 inh inactive, G9a block 44.7µM and HP1b binding inh inactive.
`CC(=O)Nc1ccc(C2=NN(CC#N)C(=O)SC2)cc1` gave BAZ2B block inactive, JMJD2A Tudor inh inactive, Six1-Eya2 inh inactive, G9a block inactive[12.7 µM], CtBP-E1A inh inactive and HP1b binding inh inactive.
`Cn1c(=O)c(=O)n(C)c2cc(N3CCOCC3)c(NS(=O)(=O)c3ccc(F)c(Cl)c3)cc21` gave BAZ2B block inactive, JMJD2A Tudor inh inactive, Six1-Eya2 inh inactive, G9a block inactive, CtBP-E1A inh inactive and HP1b binding inh inactive.
Screening N#Cc1nc(N2CCCCC2)nc(N2CCCCC2)n1 returned JMJD2A Tudor inh inactive and HP1b binding inh inactive.
For Cc1cc(/C=C2\SC(=S)NC2=O)c(C)n1-c1ccccc1 the results were BAZ2B block inconclusive, JMJD2A Tudor inh 14µM, Six1-Eya2 inh inactive, G9a block 45µM, CtBP-E1A inh inactive and HP1b binding inh inactive.
For CCC1(C(=O)OC)NC(c2ccco2)C2C(=O)N(c3ccc(F)cc3)C(=O)C21 (centres undefined) the results were BAZ2B block inactive, JMJD2A Tudor inh inactive, Six1-Eya2 inh inactive, G9a block 45µM and HP1b binding inh inactive.
CCCc1nn2c(=O)cc(COc3ccc(/C=C(\C#N)C(=O)Nc4ccccc4)cc3)nc2s1 was read as BAZ2B block inactive, JMJD2A Tudor inh inactive, G9a block inactive and HP1b binding inh inactive.
Screening Cc1cc(=O)[nH]c(SCc2nnc(-c3ccccc3)o2)n1 returned BAZ2B block inactive, JMJD2A Tudor inh inactive, Six1-Eya2 inh inactive, G9a block 7.9µM, CtBP-E1A inh inactive and HP1b binding inh inactive.
